# Laboratory results from the supplement of paper PMC11001985.
# Values without a mark were called inactive.
# Compound: C#CCNC(=O)CCSSCCC(=O)NCCc1ccc(C=O)c(C=O)c1
# Test: lysine labeling ratio R10:1 (500 µM / 50 µM probe), SILAC-ABPP in living cells; higher = lower intrinsic lysine reactivity toward the probe, active = 2 or less
# Conditions: HeLa; probe concentrations 500 vs 50 µM
# Method: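 Living HeLa cells (SILAC light/heavy) in PBS at room temperature were labeled with 50 µM versus 500 µM of the lysine-reactive, reductant-cleavable probe OPA-S-S-alkyne (SILAC labeling time not stated). Probe-modified peptides were CuAAC-biotinylated, captured on neutravidin and eluted with DTT/IAA, then quantified by LC-MS/MS. R = median peptide ratio per lysine (500/50 µM), combined over 3 forward and 3 reverse SILAC replicates. Ratios are capped at 20; R < 2 = hyper-reactive.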
# UniProt Q15149, sequence (Q15149 whole entry): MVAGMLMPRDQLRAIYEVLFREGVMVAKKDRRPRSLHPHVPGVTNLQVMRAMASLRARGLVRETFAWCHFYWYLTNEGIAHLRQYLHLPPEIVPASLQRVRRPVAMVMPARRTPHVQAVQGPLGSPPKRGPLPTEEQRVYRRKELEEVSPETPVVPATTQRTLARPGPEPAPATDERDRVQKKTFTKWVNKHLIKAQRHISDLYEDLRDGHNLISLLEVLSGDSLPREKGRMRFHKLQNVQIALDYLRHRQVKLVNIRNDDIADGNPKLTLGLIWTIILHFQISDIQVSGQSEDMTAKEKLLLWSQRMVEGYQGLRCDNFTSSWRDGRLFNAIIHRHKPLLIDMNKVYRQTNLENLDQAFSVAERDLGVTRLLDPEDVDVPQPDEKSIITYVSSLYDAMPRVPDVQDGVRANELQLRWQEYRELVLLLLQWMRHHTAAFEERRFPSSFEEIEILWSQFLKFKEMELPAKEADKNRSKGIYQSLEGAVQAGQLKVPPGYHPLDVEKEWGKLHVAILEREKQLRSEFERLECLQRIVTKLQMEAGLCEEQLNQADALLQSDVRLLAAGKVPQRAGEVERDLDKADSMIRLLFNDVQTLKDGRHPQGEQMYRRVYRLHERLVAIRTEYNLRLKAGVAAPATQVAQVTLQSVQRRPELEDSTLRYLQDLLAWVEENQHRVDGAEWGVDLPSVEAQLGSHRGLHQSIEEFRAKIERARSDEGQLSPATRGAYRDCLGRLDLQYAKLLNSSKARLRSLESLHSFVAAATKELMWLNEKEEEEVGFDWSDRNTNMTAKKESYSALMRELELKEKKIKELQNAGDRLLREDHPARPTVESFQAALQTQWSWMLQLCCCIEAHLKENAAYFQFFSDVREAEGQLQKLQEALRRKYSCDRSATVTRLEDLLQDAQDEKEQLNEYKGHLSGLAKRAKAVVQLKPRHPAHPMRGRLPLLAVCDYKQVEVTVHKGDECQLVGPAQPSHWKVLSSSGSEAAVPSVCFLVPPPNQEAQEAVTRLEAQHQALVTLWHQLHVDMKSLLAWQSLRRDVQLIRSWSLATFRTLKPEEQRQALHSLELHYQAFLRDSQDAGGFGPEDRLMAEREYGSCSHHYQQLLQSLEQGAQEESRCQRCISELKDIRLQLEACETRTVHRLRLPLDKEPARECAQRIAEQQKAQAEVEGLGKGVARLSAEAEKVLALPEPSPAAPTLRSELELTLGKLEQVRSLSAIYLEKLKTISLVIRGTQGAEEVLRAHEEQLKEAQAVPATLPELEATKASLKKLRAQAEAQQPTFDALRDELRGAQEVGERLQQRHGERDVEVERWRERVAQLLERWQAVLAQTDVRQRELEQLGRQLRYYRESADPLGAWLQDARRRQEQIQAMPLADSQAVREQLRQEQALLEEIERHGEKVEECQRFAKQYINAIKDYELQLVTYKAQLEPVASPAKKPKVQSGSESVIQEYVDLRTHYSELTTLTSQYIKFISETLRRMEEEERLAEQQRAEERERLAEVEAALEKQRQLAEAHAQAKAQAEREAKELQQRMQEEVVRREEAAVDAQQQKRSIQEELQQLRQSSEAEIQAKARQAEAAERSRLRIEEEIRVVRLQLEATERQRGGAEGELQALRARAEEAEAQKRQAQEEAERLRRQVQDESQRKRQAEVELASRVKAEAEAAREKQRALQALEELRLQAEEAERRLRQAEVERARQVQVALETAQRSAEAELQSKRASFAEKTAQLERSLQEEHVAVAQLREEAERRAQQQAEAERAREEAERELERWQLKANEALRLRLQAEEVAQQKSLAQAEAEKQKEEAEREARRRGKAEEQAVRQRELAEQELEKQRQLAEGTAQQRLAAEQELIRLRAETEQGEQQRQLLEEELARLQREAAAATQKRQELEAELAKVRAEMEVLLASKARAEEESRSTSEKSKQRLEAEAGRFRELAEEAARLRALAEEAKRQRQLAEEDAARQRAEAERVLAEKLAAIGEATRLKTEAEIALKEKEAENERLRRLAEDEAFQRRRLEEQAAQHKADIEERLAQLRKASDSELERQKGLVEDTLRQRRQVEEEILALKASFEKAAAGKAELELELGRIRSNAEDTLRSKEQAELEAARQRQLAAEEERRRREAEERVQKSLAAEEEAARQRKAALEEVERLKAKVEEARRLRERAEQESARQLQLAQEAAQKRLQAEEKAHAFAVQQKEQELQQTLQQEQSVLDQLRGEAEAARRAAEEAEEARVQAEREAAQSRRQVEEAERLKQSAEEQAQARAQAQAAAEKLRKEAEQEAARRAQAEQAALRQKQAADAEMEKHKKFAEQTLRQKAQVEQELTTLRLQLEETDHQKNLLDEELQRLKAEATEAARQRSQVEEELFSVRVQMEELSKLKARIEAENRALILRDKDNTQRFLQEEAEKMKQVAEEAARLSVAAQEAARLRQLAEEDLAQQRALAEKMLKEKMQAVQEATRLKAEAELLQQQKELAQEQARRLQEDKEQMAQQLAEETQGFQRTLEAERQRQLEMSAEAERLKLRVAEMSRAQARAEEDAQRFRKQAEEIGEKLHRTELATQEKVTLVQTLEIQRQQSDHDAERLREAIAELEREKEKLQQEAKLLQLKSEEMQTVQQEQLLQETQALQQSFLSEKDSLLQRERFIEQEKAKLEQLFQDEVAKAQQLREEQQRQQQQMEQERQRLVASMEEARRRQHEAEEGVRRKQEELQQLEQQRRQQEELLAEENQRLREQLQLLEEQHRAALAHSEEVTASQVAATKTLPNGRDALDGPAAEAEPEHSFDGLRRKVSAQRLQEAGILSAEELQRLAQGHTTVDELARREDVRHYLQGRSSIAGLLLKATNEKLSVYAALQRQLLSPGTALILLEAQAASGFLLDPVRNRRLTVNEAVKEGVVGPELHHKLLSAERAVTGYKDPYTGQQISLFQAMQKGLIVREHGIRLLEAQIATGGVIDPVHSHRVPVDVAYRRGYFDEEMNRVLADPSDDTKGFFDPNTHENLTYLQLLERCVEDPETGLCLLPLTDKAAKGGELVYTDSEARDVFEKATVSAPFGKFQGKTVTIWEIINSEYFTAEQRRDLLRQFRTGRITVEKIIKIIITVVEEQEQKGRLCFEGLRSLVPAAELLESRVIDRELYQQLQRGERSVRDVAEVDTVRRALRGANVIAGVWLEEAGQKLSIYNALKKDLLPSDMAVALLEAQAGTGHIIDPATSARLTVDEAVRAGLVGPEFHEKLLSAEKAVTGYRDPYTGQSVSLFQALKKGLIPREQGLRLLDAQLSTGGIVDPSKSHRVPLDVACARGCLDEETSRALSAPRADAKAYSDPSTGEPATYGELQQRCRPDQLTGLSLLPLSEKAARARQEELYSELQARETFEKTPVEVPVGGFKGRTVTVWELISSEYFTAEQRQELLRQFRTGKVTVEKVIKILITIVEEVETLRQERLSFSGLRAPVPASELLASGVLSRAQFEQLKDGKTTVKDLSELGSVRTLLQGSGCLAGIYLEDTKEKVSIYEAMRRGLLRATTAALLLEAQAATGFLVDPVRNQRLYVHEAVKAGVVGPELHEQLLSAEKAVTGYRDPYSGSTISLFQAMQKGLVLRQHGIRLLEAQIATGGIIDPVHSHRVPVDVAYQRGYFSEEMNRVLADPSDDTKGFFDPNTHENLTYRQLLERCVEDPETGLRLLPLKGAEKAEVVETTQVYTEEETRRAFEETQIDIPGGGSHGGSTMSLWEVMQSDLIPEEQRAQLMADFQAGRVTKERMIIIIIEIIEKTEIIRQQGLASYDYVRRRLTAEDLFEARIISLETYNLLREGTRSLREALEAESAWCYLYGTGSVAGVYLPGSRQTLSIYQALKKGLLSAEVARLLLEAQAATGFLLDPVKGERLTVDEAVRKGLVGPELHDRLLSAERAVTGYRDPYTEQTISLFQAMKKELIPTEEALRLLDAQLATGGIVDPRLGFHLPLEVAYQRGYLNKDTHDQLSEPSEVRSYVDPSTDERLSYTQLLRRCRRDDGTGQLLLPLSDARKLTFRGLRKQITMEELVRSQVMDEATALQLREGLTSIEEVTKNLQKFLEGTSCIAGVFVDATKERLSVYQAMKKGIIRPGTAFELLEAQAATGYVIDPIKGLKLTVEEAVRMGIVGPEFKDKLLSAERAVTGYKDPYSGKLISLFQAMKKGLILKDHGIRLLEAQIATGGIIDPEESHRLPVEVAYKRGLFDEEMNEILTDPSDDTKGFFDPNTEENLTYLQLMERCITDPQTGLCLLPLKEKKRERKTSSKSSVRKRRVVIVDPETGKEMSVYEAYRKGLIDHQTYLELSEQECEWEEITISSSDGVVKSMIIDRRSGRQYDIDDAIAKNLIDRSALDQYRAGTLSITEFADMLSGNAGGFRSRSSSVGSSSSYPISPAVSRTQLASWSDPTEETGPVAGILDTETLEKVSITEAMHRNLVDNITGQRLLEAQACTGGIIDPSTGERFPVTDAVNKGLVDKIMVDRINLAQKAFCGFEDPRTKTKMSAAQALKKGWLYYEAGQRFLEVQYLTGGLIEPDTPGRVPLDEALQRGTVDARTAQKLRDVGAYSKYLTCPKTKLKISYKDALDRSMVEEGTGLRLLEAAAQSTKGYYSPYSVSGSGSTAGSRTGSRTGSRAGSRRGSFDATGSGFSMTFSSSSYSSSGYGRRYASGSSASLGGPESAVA
# UniProt P08670, sequence (P08670 whole entry): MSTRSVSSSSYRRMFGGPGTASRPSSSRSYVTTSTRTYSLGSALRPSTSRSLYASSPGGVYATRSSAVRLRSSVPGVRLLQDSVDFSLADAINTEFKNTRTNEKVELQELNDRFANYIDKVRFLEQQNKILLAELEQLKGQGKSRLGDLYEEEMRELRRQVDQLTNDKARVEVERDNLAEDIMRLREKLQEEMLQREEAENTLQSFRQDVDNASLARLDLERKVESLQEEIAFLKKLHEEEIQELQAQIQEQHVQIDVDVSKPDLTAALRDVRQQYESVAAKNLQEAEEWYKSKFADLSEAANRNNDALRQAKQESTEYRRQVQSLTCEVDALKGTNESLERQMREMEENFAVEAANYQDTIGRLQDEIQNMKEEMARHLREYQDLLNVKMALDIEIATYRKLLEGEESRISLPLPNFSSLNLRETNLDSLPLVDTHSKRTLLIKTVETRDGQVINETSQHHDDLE
row,Target,lysine labeling ratio R10:1
1,NUMA1 (lysine site: K751) (UniProt Q14980),2.82
2,VIM (lysine site: K188) (UniProt P08670),11.1
3,DDX3X (lysine site: K264) (UniProt O00571),1.78 (active)
4,DDR1 (lysine site: K30) (UniProt Q08345),1.33 (active)
5,L1CAM (lysine site: K515) (UniProt P32004),1.77 (active)
6,SH3BP4 (lysine site: K679) (UniProt Q9P0V3),3.02
7,PLXND1 (lysine site: K310) (UniProt Q9Y4D7),3.11
8,FLNB (lysine site: K1241) (UniProt O75369),1.42 (active)
9,UniProt Q15149 (lysine site: K2078),2.58
10,UniProt P61160 (lysine site: K253),3.35
11,CSPG4 (lysine site: K831) (UniProt Q6UVK1),5.17
12,UniProt P18859 (lysine site: K46),4.7
13,IGF1R (lysine site: K598) (UniProt P08069),5.67
14,UniProt O60245 (lysine site: K713),2.99
15,HSPA9 (lysine site: K121) (UniProt P38646),1.51 (active)
16,UniProt P21589 (lysine site: K67),2.8
17,PIEZO1 (lysine site: K113) (UniProt Q92508),4.13
18,UniProt Q15149 (lysine site: K630),7.1
19,TKT (lysine site: K283) (UniProt P29401),7.35
20,AK2 (lysine site: K147) (UniProt P54819),6.91

row,Target,lysine labeling ratio R10:1
1,UniProt Q15149 (lysine site: K2129),3.49
2,LMAN1 (lysine site: K87) (UniProt P49257),3.85
3,GSN (lysine site: K239) (UniProt P06396),4.08
4,LAMB1 (lysine site: K1708) (UniProt P07942),3.33
5,MET (lysine site: K600) (UniProt P08581),1.67 (active)
6,CNP (lysine site: K197) (UniProt P09543),2.88
7,UniProt P68371 (lysine site: K58),2.53
8,CD109 (lysine site: K491) (UniProt Q6YHK3),2.99
9,UniProt Q15149 (lysine site: K1718),4.36
10,DSTN (lysine site: K78) (UniProt P60981),1.54 (active)
11,MYH9 (lysine site: K1492) (UniProt P35579),2.92
12,UniProt Q12884 (lysine site: K258),3.81
13,SMC2 (lysine site: K222) (UniProt O95347),1.74 (active)
14,UniProt Q9Y653 (lysine site: K107),2.31
15,SPTAN1 (lysine site: K1023) (UniProt Q13813),9.87
16,CDH13 (lysine site: K74) (UniProt P55290),5.06
17,UniProt P35908 (lysine site: K580),5.72
18,PRDX2 (lysine site: K92) (UniProt P32119),6.57
19,UniProt Q15149 (lysine site: K3968),2.71
20,UniProt P62269 (lysine site: K54),1.41 (active)
